What all share (assay): Cytotoxic Profiling of Annotated Libraries Using Quantitative High-Throughput Screening (AID 1296008); further: nearly all actives have a fitted effect of over 60% in size
Conditions in all cases: Five cell lines viability, CellTiter-Glo ATP luminescence, 48-72 h; max response: active compounds read low
A general note: Cellular ATP, detected with luciferase, serves as a proxy for viable cell number.

One assay concerns HaCat. The method, boiled down: (§1)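 Compounds were pin-transferred onto cells and incubated 48 or 72 hr at 37 degree Celsius, 95% humidity. CellTiter-Glo was added, plates sat 10 min at room temperature, then ATP-coupled luminescence was imaged as the viability read-out.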
The next assay deals with KB-3-1. The essentials: as §1
A further assay concerns NIH3T3. The essentials: as §1

Inconclusive results are not listed. Some compounds were tested as several samples or in several runs, with calls that do not always agree. A number with no mark means an inactive call. The source made the active and inactive calls. The call rests on the fitted dose curve; in most records, active means well fitted inhibition curve with a large enough effect; inconclusive means small, poorly fitted or top-dose-only effect; inactive means flat fitted curve, though single readings scatter.
On the % scale 0 is the no-effect control and ±100 the full control effect; potency means the concentration at half of the fitted maximal effect.

For `C=C(C)C(=O)OC1C(OC(C)=O)/C(C=O)=C\CC/C(CO)=C/C2OC(=O)C(=C)C21` (configuration not stated), the values for the max response with HaCat and in the assay on KB-3-1 were -6.21% and -25.3%, respectively.
In the case of `CCCC(=O)NCCc1csc(-c2ccc(Cl)cc2)n1`, the max response was -70.2% with HaCat and -24.2% in the assay on KB-3-1.
As for `O=C1CCC(c2ccccc2)(C2CCN(Cc3ccc(I)cc3)CC2)C(=O)N1` (configuration not stated), the figures for the max response in the assay on HaCat and in the assay with KB-3-1 were -3.49% and -7.17%, respectively.
Take `COc1ccc2nc(S(=O)(=O)Cc3ncc(C)c(OC)c3C)[nH]c2c1`: the figures for the max response in the assay with HaCat and with KB-3-1 were -8.8% and -6.6%, respectively.
For `CC1=C(C(=O)OCc2ccccc2)C(c2ccc(-c3ccccc3)cc2)NC(=O)N1CCCCCC(=O)O` (configuration not stated), the max response with HaCat is -18.2%. For the same compound, the compound was classed as inactive with KB-3-1.
For the compound `C=C1C(=O)OC2CC(C)=C(C(C)CCCO)C(O)C12` (configuration not stated), the max response in the assay with HaCat was -11.4%. Moreover, the compound was called inactive with KB-3-1.
As for `COC(=O)CCSCc1ccc(-c2onc(C)c2NC(=O)OC(C)c2ccccc2Cl)cc1` (configuration not stated), in the assay on HaCat, the max response was -24.6%. The compound was called inactive in the assay with KB-3-1.
With `C=C(C)C(=O)O[C@H]1CC2=CC(C/C(C)=C\[C@H]3OC(=O)C(=C)[C@H]13)OC2=O` (some centres not stated), in the assay with HaCat, the Potency is 12.8 µM (active). In the assay with KB-3-1, the max response is -20.7%.
Consider `Cc1cc2c(F)c(Oc3ncnn4cc(OCC(C)O)c(C)c34)ccc2[nH]1` (configuration not stated), for which the figures for the max response in the assay on HaCat and in the assay with KB-3-1 were -0.656% and -12.6%, respectively.
On to `CN(C)C/C=C/C(=O)Nc1cc2c(Nc3ccc(F)c(Cl)c3)ncnc2cc1OC1CCOC1` (configuration not stated), for which the values for the Potency in the assay on HaCat and in the assay on KB-3-1 were 0.517 µM (active) and 5.17 µM (active), respectively.
In the case of `CC[C@]1(O)CC2CN(CCc3c([nH]c4ccccc34)[C@@](C(=O)OC)(c3cc4c(cc3OC)N(C)[C@H]3[C@@](O)(C(=O)OC)[C@H](OC(C)=O)[C@]5(CC)C=CCN6CC[C@]43[C@@H]65)C2)C1` (some centres not stated), the max response in the assay on HaCat is 4.47%. Besides, the Potency in the assay with KB-3-1 is 0.0366 µM (active).
Regarding `N#Cc1ccc2[nH]cc(CCCCN3CCN(c4ccc5oc(C(N)=O)cc5c4)CC3)c2c1`, the max response in the assay with HaCat is -11.5%; in the assay on KB-3-1, -15.8%.
With `CC(=O)SCC(=O)c1ccc(NS(=O)(=O)c2ccc(OCCCN(C)C)cc2)nc1`, the figures for the Potency in the assay with HaCat and in the assay with KB-3-1 were 14.6 µM (active) and 8.2 µM (active), respectively.
As for `O=C1NC(=O)C(c2cn(-c3ccccc3)nc2-c2ccc(F)cc2)N1` (configuration not stated), the Potency in the assay with HaCat is 16.4 µM (active). The compound was classed as inactive in the assay on KB-3-1.
Turning to `CC1(C)C2CC(OC3OC(COC4OCC(O)(CO)C4O)C(O)C(O)C3O)C1(C)CC2O` (configuration not stated), the max response in the assay on HaCat is -6.58%. Besides, in the assay on KB-3-1, the result was inactive.
Take `COC(=O)Cc1cc2c(c([N+](=O)[O-])c1)N(C(=O)CC[C@H](N)C(=O)O)CC2`: the max response in the assay on HaCat was -29.1%; in the assay on KB-3-1, 7.29%.
As for `CCOc1cc(C(=O)N2CCC(N3CCN(C)CC3)CC2)ccc1Nc1ncc2c(n1)N(C1CCCC1)c1ccccc1C(=O)N2C`, in the assay with HaCat, the max response was -1.5%. Besides, the Potency with KB-3-1 was 23.1 µM (active).
Turning to `CC(C)CCC(=O)CC1c2ccccc2C(=O)N1c1ccc2ccc(Cl)nc2n1` (configuration not stated), the max response was 3.26% with HaCat and 2.42% in the assay on KB-3-1.
Turning to `CO[C@H]1/C=C/C=C/C=C/C[C@H](OC(=O)[C@@H](C)NC(=O)C2CCCCC2)[C@H](C)[C@@H](O)/C(C)=C/CCc2cc(O)cc(c2)NC(=O)C1`, the Potency is 1.09 µM (active) in the assay on HaCat and 0.544 µM (active) in the assay on KB-3-1.
Consider `C=C1[C@@H]2CC[C@@H]3[C@@](CCC4C(C(=O)O)(C(=O)O)C[C@@H](O[C@@H]5O[C@H](CO)[C@@H](O)[C@H](O)[C@H]5OC(=O)CC(C)C)C[C@]43C)(C2)[C@H]1O` (some centres not stated), for which, in the assay with HaCat, the max response is 2.26%. In addition, the outcome in the assay with KB-3-1 was inactive.
Taken in the same sequence, the figures for `O=C(O)[C@@H]1C[C@H]2C[C@@H](CCc3nn[nH]n3)CC[C@H]2CN1` were 2.14% and “inactive”.
As to `NC(=O)[C@H]1CCS[C@@H]2C[C@]3(CCCN3C(=O)Cc3ccc(NC(=O)COc4ccc(Cl)cc4Cl)cc3)C(=O)N12`, in the assay on HaCat, the Potency was 18.6 µM (active) and the max response is -24.7%. Besides, the Potency with NIH3T3 is 11.7 µM (active).
`Cc1ccc(C(=O)Nc2noc3ccccc23)cc1`: in the assay with HaCat, the max response is -29.9%. The compound was called inactive with KB-3-1.
For the compound `Cc1noc(-c2ccc(-c3ccc(CC(=O)O)cc3)cc2)c1NC(=O)O[C@H](C)c1ccccc1`, the max response with HaCat was -1.06%; in the assay with KB-3-1 it was 0.957%.
In the case of `O=C(Cc1ccc(-c2ccccc2)cc1)NC1CCC1`, the max response with HaCat was -21.1%; with KB-3-1 it was 4.19%.
For the compound `COc1cc(-c2ncn(/C=C\C(=O)OC(C)C)n2)cc(C(F)(F)F)c1`, the Potency in the assay with HaCat is 2.06 µM (active); with KB-3-1 it was 1.84 µM (active).
Regarding `COc1nc2sc(C(=O)NC3CC3)c(N)c2c(C)c1Cl`, the max response in the assay with HaCat was -34.1%. Besides, the compound was called inactive with KB-3-1.
With `COc1ncc(Nc2ncc([C@@H](C)N3CCN(S(C)(=O)=O)CC3)cc2-c2nc(C)nc(N)n2)cc1F`, the Potency was 0.058 µM (active) in the assay with HaCat and 9.2 µM (active) with KB-3-1.

(Values after PubChem BioAssay (NCATS).)
